An excerpt weighted towards active compounds, which were near 7.7% of everything screened.
NOMO-1 viab – NOMO-1 AML cell viability reduction, primary screen, STK33 inhibitor project, CellTiter-Glo luminescence. NOMO-1 AML viability, 72 h. inhibition, % (no concentration beside the values). 37,000 compounds, 7.5% hits; in the data active means inhibition above about 80%
Shh pathway inh – Hedgehog pathway signaling inhibitors, primary screen, luminescence, Shh-LIGHT2 cells, Gli-luciferase; inhibition, % (test concentration not listed); 22,000 compounds, 2.1% hits; Shh-LIGHT2 Gli-luciferase reporter, 30 h;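 active means mean inhibition across valid replicates above about 65%, limit read from the data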;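 further: pathway switched on by Shh-conditioned medium diluted 1 in 25 in low serum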
PD-1 reverse act – activators reversing PD-1 mediated T-cell inhibition, primary screen, luminescence, primary human CD4 T cells, PD-L1 beads; CellTiter-Glo 96 h; activation, % (no concentration beside the values); 29,000 tested, under 10 active; AID 2316, 2010; call rule not given here;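 further: 0% = median vehicle wells and 100% = positive control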
Starred values were filed as active, the others as inactive; ? = inconclusive; / = no result shown.

SMILES | NOMO-1 viab | Shh pathway inh | PD-1 reverse act
C=C1C(=O)O[C@H]2C1[C@H](OC(=O)/C(C)=C/CO)C/C(C)=C\CC[C@@]1(CO)OC21 (some centres not stated) | 93* | 4 | -15
CCn1ncc(CN(C)C(=O)c2cc(-c3cccnc3)nc3ccc(Cl)cc23)c1C | 71 | / | /
C=C1C(=O)O[C@H]2C(=C)[C@@H](CCC(=O)O)[C@@H](C)CC[C@@H]12 | 63 | 18 | -7
COc1ccc(C)cc1N(CC(=O)Nc1ccc(I)cc1)S(C)(=O)=O | 25 | / | 2
OCCN1CCN(C(=S)NCc2ccco2)CC1 | 3 | / | 2
COc1ccc(CN(C)C[C@@H]2Oc3ccc(NC(=O)Nc4ccc(C(F)(F)F)cc4)cc3C(=O)N([C@@H](C)CO)C[C@@H]2C)cc1 | 100* | 28 | 1
Cc1cccc(C)c1NC(=S)N(CCC#N)C(C)C | 24 | / | 0
COc1ccc(-c2cc(SCCN3CCOCC3)c(C#N)c(-c3ccccc3)n2)cc1 | 29 | ? | -1
C[C@H](CO)N1C[C@H](C)[C@H](CN(C)Cc2ccc(C(F)(F)F)cc2)Oc2c(NC(=O)Nc3ccccc3)cccc2C1=O | 48 | -28 | /
CC1=C(/C=C/C(C)=C/C=C/C(C)=C\C(=O)O)C(C)(C)CCC1 | 71 | 82* | /
COc1ccc(NC(=O)Nc2ccc3c(c2)CC(=O)N([C@@H](C)CO)C[C@H](C)[C@H](CN(C)Cc2ccncc2)O3)cc1 | 0 | 24 | -1
C[C@H]1CN([C@@H](C)CO)C(=O)c2cccc(NC(=O)c3ccc(-c4nccs4)cc3)c2O[C@H]1CN(C)Cc1ccccc1 | 37 | -73 | /
Cc1ccc(S(=O)(=O)Nc2ccc3c(c2)C(=O)N([C@H](C)CO)C[C@H](C)[C@@H](CN(C)S(=O)(=O)c2ccc(C)cc2)OCCCC[C@@H](C)O3)cc1 | 61 | 19 | /
C[C@H](CO)N1C[C@H](C)[C@H](CN(C)Cc2ccc(C(=O)Nc3ccccc3N)cc2)Oc2c(cccc2N(C)C)C1=O | 124* | / | 0
C[C@@H]1CN([C@H](C)CO)C(=O)c2cccc(NC(=O)c3ccc(-c4nccs4)cc3)c2O[C@@H]1CN(C)Cc1ccc(Oc2ccccc2)cc1 | 89* | 71* | -5
C=C(C)C1Cc2cc(C(C)=O)ccc2O1 (configuration not stated) | / | -17 | /
N#CCCN(CC1CCCO1)C(=S)NC1CC2C=CC1C2 (configuration not stated) | 21 | -7 | 0
O=C(Oc1ccc(-c2ccccc2)cc1)c1cccs1 | 23 | 4 | 0
C[S+](O)c1ccc(CSc2nc(-c3ccc(F)cc3)c(-c3ccncc3)[nH]2)cc1 (configuration not stated) | -37 | -55 | 3
CCOC(=O)CSc1nc(Nc2ccc(OC)cc2)c2cnc(N(CC)CC)nc2n1 | 120* | 27 | -5
Cc1ccc(NC(=O)CSc2nc(C)cc(-c3ccccc3)n2)cc1 | 26 | / | -2
COc1ccc(S(=O)(=O)N(C)C[C@H]2Oc3ccc(NC(=O)Nc4ccc(C(F)(F)F)cc4)cc3C(=O)N([C@@H](C)CO)C[C@H]2C)cc1 | 60 | -3 | 1
C[C@H]1CN([C@@H](C)CO)C(=O)c2cccc(NC(=O)Nc3ccc(F)cc3)c2O[C@@H]1CN(C)Cc1ccc(-c2ccccc2)cc1 | 59 | -16 | /
O=C(COc1ccc(Cl)cc1Br)Nc1ccccc1C(=O)Nc1ccccc1 | 30 | / | -2
Cc1ccc(S(=O)(=O)/C=C/C#N)cc1 | 142* | 98* | -60
SMILES | NOMO-1 viab | Shh pathway inh | PD-1 reverse act
Cc1cc(C)c(CN(C)C)c(O)c1 | 15 | 0 | 0
CCOC(=O)c1nc2c(o1)NC(N)=C(C#N)C2c1ccc(Cl)cc1 (configuration not stated) | 95* | 12 | 0
C[C@@H]1CCCCO[C@H](CN(C)Cc2ccc(C(=O)Nc3ccccc3N)cc2)[C@@H](C)CN([C@H](C)CO)C(=O)c2cc(NS(=O)(=O)c3cccs3)ccc2O1 | 127* | / | -2
O=[N+]([O-])c1ccccc1S(=O)(=O)NCCOc1ccc(Cl)cc1 | -1 | / | /
C[C@]12CCC3c4ccc(O)cc4CCC3C1CCC2=O (some centres not stated) | 19 | 89* | /
O=C(CC1NCCNC1=O)Nc1ccc(F)cc1 (configuration not stated) | 1 | / | 1
COc1cccc(N(CC(=O)Nc2cccc(Cl)c2)S(C)(=O)=O)c1 | 18 | / | 2
C[C@H](CO)N1C[C@H](C)[C@H](CN(C)CC2CCCCC2)Oc2c(NC(=O)c3ccc(-c4nccs4)cc3)cccc2C1=O | 26 | 7 | 1
COc1cc(OC)c(NC(=O)CSc2ccccn2)cc1Cl | -1 | / | 0
CC1(C)Cc2c(sc3c2c2ncnn2c2nnc(SCC(=O)NCc4ccccc4)n32)CO1 | 19 | / | /
CCNS(=O)(=O)c1cc(-c2nnc(Nc3ccc(F)cc3)c3ccccc23)ccc1C | ? | 56 | -1
COc1ccc(CN(C)C[C@H]2Oc3ccc(NS(=O)(=O)c4ccc(OC)cc4)cc3CC(=O)N([C@H](C)CO)C[C@H]2C)cc1 | 16 | -12 | /
O=C(COc1ccc([N+](=O)[O-])cc1)Nc1cc(Cl)ccc1O | 54 | / | -2
C[C@@H]1CN([C@H](C)CO)C(=O)c2cc(NC(=O)Nc3ccc(C(F)(F)F)cc3)ccc2O[C@@H]1CN(C)C(=O)Nc1ccc(C(F)(F)F)cc1 | 94* | -51 | /
COc1ccc(CC(=O)Nc2cccc(-c3nc4cc5ccccc5cc4[nH]3)c2)cc1 | 135* | / | 0
CCOc1ccc(-c2nc(SCc3ccc(C(=O)OC)o3)n[nH]2)cc1 | ? | / | 0
C[C@@H]1CN([C@H](C)CO)C(=O)c2cccc(NC(=O)Nc3ccc(C(F)(F)F)cc3)c2O[C@H]1CN(C)Cc1ccc2c(c1)OCO2 | 104* | 20 | -8
Cc1nc2ccccc2cc1C(N)=O | -30 | / | 0
COc1cc(NC(=O)COc2ccc(Cl)cc2)c(C(=O)O)cc1OC | -11 | / | 2
CCCC(NS(=O)(=O)c1ccc(C)cc1)C(=O)O (configuration not stated) | 0 | / | /
C[C@@H]1O[C@@H](O[C@H]2CC[C@@]3(C)C(CC[C@]4(C)C3CC=C3C5CC(C)(C)CC[C@]5(C(=O)O[C@@H]5O[C@H](CO)[C@@H](O)[C@H](O)[C@H]5O)CC[C@]34C(=O)O)C2(C)C)[C@H](O)[C@H](O)[C@H]1O (some centres not stated) | 16 | -5 | 1
COc1ccc(CN2C(=O)C(O)(CC(=O)c3ccco3)c3ccccc32)cc1OC (configuration not stated) | 118* | / | /
C[C@H]1CN([C@@H](C)CO)C(=O)c2cc(NC(=O)Nc3ccc(C(F)(F)F)cc3)ccc2O[C@@H]1CN(C)Cc1ccc(-c2ccccc2)cc1 | 107* | / | -1
Cc1ccc(S(=O)(=O)Nc2ccc3c(c2)C(=O)N([C@H](C)CO)C[C@@H](C)[C@H](CN(C)Cc2ccc(Oc4ccccc4)cc2)O3)cc1 | 84* | 50 | -2
COC(=O)C1=COC(O[C@@H]2O[C@H](CO)[C@@H](O)[C@H](O)[C@H]2O)[C@@H]2[C@@](C)(O)CC[C@]12O (some centres not stated) | 29 | 12 | 2
C[C@@H]1CCCCO[C@@H](CN(C)Cc2ccc(Cl)c(Cl)c2)[C@@H](C)CN([C@H](C)CO)C(=O)c2cc(NC(=O)Nc3cccc4ccccc34)ccc2O1 | 45 | 26 | 2

Screening data from PubChem.
